From PubChem BioAssay
The source made the active and inactive calls.

How the values were obtained:
[1] = small molecules captured by biotinylated probe aFSTL3 – biochemical, small-molecule microarray, fluorescence 635/667, stem cell growth factor project, primary screen (AID 1064); conditions: higher = more signal;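 also: measures binding of the biotinylated anti-FSTL3 antibody to printed compounds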
[2] = binders from COS7 lysate, DM2A8 probe, primary screen, torsin A project, cell lysate, small-molecule microarray, fluorescence 635/667 (AID 1065); conditions: higher = more signal, COS7 lysate expressing mutant human TOR1A
[3] = small molecules captured by biotinylated probe aFGF2 – biochemical, small-molecule microarray, fluorescence 635/667, stem cell growth factor project, primary screen (AID 1067); conditions: higher = more signal;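 also: measures binding of biotinylated aFGF2 protein to printed compounds on slides; z-score merges feature fluorescence and signal-to-noise across triplicate slides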
[4] = small molecules captured by biotinylated probe aFGF10 – biochemical, small-molecule microarray, fluorescence 635/667, stem cell growth factor project, primary screen (AID 1071); conditions: higher = more signal;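 also: score merges 667 nm spot intensity and signal to noise from triplicate slides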
[5] = target: Neurogenic locus notch homolog protein 2 (Homo sapiens) (UniProt Q04721); assay: small molecules binding Notch2 protein – biochemical, small-molecule microarray, 635 nm fluorescence, stem cell growth factors, primary screen (AID 1073); conditions: higher = more signal
[6] = target: Pro-neuregulin-1, membrane-bound isoform (Homo sapiens) (UniProt Q02297); assay: small molecules binding neuregulin-1 protein – biochemical, small-molecule microarray, fluorescence 635/667, psychiatric disease protein project, primary screen (AID 1075); conditions: NRG1 binding, 635 nm fluorescence, higher = more signal;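 also: score combines 667 nm spot fluorescence with signal to noise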
[7] = test system: Neuregulin-1 EGF-like domain; assay: small molecules binding NRG1 EGF domain – biochemical, small-molecule microarray, 635 nm fluorescence, primary screen (AID 1081); conditions: higher = more signal;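 also: binding of the protein to compounds printed on small-molecule microarray slides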
[8] = FRG1 expression reporter modulators in myotubes – cell-based, C2C12 myotubes, firefly/Renilla luciferase, luminescence, FRG1 inhibition for FSHD, primary screen (AID 1084); conditions: FRG1 promoter luciferase, higher = more signal, called active from +8 up or from −8 down
[9] = small molecules captured by biotinylated probe aFST – biochemical, small-molecule microarray, fluorescence 635/667, stem cell growth factor project, primary screen (AID 1086); conditions: higher = more signal;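 also: score merges 667 nm fluorescence with signal-to-noise of each printed compound spot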
[10] = binders of probe aHhip on microarray, primary screen, stem cell growth factor project, biochemical, small-molecule microarray, fluorescence 635/667 (AID 1087); conditions: higher = more signal;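 also: score merges spot fluorescence at 667nm with spot signal to noise ratio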
[11] = test system: PRMT1 (protein arginine N-methyltransferase 1); assay: small molecules binding arginine methyltransferase PRMT1 – biochemical, small-molecule microarray, 635 nm fluorescence, primary screen (AID 1088); conditions: higher = more signal;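 also: binding of Prmt1 protein to compounds spotted on small-molecule microarray slides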
[12] = growth effects on S. cerevisiae YJM789 – YJM789 clinical isolate, OD600, 24 h, basal, primary screen (AID 1089); conditions: higher = more signal, called active from +8 up or from −8 down;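 also: growth of clinical yeast isolate S. cerevisiae YJM 789 seeded 1000 cells per well; test concentration not given here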
[13] = S. pombe growth modifiers, basal conditions – strain 972, OD600, 24 h, no modulator, primary screen (AID 1090);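 also: basal condition with compound alone and no growth modifier present; test concentration not given here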; conditions: S. pombe 972 growth, higher = more signal, called active from +8 up or from −8 down
[14] = budding yeast growth modifiers under rapamycin – strain BY4716, OD600, 96 h, primary screen (AID 1091); also: test concentration not given here; conditions: S. cerevisiae BY4716 + rapamycin, higher = more signal, called active from +8 up or from −8 down
[15] = target: Torsin-1A-interacting protein 2 (Homo sapiens) (UniProt Q8NFQ8); assay: small molecules binding lysate-expressed LULL1 – cell lysate, human LULL1 lysate, 635/667 nm fluorescence, primary screen (AID 1092); conditions: small-molecule microarray, hLULL1 lysate binding, 635 nm fluorescence; higher = more signal;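 also: probe is lysate of COS7 cells overexpressing human LULL1; score merges per-feature 667 nm fluorescence with signal-to-noise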
[16] = optical density change of DRC41 E. coli – strain DRC41, OD650, 24 h, E. coli filamentation project, primary screen (AID 1093);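 also: MC1000 strain lacking acrAB efflux and sulA so SOS filamentation is blocked; test concentration not given here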; conditions: E. coli DRC41 growth, higher = more signal, called active from +8 up or from −8 down
[17] = probe aLefty2 binding to arrayed compounds – biochemical, biotinylated probe, 635/667 nm fluorescence, primary screen (AID 1094); conditions: small-molecule microarray, higher = more signal;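 also: score merges spot fluorescence near 667 nm with spot signal-to-noise ratio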
[18] = test system: Noggin (protein binding on small-molecule microarray); assay: small molecules binding Noggin protein – biochemical, 635/667 nm fluorescence, primary screen (AID 1095); conditions: 635 nm fluorescence, higher = more signal;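 also: score merges 667 nm feature fluorescence with signal to noise over triplicate slides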
[19] = target: Neurogenic locus notch homolog protein 3 (Homo sapiens) (UniProt Q9UM47); assay: small molecules binding NOTCH3 protein – biochemical, 635/667 nm fluorescence, primary screen (AID 1096); conditions: small-molecule microarray, 635 nm fluorescence, higher = more signal
[20] = probe aEGFR binding to arrayed compounds – biochemical, biotinylated probe, 635/667 nm fluorescence, primary screen (AID 1097); conditions: small-molecule microarray, higher = more signal;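 also: probe is a biotinylated anti-EGFR antibody binding compounds printed on slides; score combines fluorescence near 667 nm and signal to noise of each spot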

Pro-neuregulin-1, membrane-bound isoform (Homo sapiens), sequence (Q02297 whole entry, looked up, the tested form may be a part, canonical isoform): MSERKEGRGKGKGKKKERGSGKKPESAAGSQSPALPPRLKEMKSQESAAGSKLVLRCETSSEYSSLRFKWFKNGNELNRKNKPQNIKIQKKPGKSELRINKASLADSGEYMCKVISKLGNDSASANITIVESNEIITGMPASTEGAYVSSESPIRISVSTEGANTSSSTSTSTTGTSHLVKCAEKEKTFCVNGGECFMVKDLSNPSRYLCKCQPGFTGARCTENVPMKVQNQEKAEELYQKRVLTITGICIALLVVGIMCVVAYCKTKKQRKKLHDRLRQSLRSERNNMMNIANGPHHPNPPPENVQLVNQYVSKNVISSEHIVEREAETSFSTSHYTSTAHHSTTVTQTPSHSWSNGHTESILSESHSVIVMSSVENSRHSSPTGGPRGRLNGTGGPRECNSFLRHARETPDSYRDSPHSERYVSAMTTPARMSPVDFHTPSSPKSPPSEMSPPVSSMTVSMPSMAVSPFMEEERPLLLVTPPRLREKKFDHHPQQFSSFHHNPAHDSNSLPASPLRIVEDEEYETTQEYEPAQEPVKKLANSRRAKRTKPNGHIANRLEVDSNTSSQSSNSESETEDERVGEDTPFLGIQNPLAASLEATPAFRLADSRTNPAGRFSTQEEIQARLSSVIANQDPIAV
Torsin-1A-interacting protein 2 (Homo sapiens), sequence (Q8NFQ8 whole entry, looked up): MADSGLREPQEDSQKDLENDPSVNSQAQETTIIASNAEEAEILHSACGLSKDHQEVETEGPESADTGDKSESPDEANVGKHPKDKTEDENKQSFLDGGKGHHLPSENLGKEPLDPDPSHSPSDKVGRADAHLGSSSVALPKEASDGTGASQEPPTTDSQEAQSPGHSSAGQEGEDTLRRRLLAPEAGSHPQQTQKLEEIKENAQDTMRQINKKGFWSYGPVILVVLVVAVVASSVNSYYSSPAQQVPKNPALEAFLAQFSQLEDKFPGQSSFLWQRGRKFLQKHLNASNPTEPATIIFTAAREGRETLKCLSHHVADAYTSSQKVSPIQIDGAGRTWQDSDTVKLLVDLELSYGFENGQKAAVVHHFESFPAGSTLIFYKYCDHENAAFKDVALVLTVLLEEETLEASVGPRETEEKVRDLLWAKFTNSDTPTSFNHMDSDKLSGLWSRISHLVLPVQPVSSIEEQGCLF
Neurogenic locus notch homolog protein 2 (Homo sapiens), sequence (Q04721 whole entry, looked up, canonical isoform): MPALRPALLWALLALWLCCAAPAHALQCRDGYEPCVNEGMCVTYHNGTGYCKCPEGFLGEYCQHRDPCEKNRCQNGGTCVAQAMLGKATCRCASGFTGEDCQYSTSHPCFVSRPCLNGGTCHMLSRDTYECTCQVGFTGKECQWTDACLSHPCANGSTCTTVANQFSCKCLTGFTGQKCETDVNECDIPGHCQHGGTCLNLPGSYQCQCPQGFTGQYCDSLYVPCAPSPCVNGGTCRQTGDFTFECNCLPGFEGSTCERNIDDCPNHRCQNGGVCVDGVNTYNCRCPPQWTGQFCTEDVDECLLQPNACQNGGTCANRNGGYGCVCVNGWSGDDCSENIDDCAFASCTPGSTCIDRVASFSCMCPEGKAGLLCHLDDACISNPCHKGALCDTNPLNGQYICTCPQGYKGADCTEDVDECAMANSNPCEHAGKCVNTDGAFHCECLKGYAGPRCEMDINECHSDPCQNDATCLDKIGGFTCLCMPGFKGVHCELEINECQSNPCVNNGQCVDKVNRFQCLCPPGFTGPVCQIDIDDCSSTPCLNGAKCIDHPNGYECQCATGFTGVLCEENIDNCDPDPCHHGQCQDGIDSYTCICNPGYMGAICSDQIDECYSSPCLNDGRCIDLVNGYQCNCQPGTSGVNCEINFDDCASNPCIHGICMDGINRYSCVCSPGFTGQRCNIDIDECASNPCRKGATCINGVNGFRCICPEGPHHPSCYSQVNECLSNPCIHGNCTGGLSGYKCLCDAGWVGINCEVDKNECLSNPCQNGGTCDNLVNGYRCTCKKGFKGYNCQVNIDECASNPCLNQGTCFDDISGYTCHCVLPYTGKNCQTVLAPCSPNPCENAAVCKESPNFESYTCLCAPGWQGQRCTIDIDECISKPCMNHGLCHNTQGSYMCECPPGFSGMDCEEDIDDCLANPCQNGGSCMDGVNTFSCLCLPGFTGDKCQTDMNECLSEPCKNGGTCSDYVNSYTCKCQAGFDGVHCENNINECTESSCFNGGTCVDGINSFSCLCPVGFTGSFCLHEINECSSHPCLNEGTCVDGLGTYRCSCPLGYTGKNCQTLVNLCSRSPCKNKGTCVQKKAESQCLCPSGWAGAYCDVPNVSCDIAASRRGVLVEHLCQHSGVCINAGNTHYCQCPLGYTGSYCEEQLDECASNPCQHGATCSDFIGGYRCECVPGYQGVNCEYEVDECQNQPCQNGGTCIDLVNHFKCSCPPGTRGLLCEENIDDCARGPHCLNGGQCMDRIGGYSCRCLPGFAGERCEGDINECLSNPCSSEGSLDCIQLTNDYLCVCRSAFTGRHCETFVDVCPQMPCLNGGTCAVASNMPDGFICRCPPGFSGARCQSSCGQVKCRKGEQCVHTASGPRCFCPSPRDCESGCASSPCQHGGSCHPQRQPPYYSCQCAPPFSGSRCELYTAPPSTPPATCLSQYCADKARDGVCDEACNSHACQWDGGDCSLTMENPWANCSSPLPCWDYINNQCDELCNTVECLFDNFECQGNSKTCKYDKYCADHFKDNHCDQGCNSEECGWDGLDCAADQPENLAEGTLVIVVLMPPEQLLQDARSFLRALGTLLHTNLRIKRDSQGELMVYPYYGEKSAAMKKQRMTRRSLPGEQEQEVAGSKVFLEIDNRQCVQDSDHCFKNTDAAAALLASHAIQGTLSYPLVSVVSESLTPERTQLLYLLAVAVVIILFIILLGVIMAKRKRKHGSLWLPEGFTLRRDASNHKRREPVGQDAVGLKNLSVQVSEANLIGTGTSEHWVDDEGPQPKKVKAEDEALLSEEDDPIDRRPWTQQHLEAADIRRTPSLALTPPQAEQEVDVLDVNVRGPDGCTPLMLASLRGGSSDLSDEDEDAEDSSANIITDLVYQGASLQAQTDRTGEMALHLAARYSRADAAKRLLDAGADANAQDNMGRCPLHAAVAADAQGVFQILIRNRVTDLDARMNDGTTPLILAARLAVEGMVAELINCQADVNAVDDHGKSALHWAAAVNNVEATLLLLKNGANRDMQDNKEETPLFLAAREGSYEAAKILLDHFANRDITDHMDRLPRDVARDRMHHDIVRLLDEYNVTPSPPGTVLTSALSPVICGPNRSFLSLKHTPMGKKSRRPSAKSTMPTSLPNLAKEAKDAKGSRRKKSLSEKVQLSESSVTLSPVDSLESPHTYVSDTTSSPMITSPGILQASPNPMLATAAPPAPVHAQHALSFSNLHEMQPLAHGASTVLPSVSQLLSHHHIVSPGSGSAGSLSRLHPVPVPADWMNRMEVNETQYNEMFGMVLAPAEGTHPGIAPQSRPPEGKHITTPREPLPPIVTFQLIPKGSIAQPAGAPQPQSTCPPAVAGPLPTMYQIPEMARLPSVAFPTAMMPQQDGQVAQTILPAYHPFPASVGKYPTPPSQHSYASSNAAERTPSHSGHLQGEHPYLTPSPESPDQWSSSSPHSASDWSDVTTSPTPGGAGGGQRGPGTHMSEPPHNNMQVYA

Row | Structure (SMILES) | composite z-score [1] | composite z-score [2] | composite z-score [3] | composite z-score [4] | composite z-score [5] | composite z-score [6] | composite z-score [7] | z-score [8] | composite z-score [9] | composite z-score [10] | composite z-score [11] | z-score [12] | z-score [13] | z-score [14] | composite z-score [15] | z-score [16] | composite z-score [17] | composite z-score [18] | composite z-score [19] | composite z-score [20]
1 | COCCOC(=O)N1C(=O)[C@@]2(c3cc(C#Cc4ccc(OC)cc4)ccc31)[C@H](C(=O)N1CCCCCCC1)[C@H]1C(=O)O[C@H](c3ccccc3)[C@H](c3ccccc3)N1[C@@H]2c1ccc(O)cc1 | 2.75 | 0.294 | 0.125 | 0.479 | 0.565 | 0.114 | 1.13 | 1.09 (inactive) | 2.06 | 0.615 | 1.47 | -0.194 (inactive) | 0.318 (inactive) | 2.3 (inactive) | 1.79 | 0.551 (inactive) | 0.834 | 0.674 | 0.709 | 0.0577
2 | COc1ccc([Si](C)(C)[C@H]2[C@H](CC(=O)N3Cc4ccccc4C[C@H]3CO)O[C@@]3(C(=O)N(Cc4cccc(N5CCCCC5=O)c4)c4ccccc43)[C@@H]2C)cc1 | 0.0111 | 0.576 | 0.085 | 0.36 | 0.246 | 0.175 | 1.2 | -2.09 (inactive) | 0.342 | 0.0274 | 1.29 | -2.19 (inactive) | 0.522 (inactive) | 0.925 (inactive) | 1.79 | -0.0352 (inactive) | 0.02 | 1.02 | 1.09 | -0.0471
3 | NC(=O)NCC#Cc1ccc2c(c1)[C@]1(C(=O)N2)[C@H](c2ccc(O)cc2)N2[C@H](c3ccccc3)[C@H](c3ccccc3)OC(=O)[C@H]2[C@@H]1C(=O)Nc1nc2ccccc2s1 | 0.289 | 0.21 | -0.0222 | 0.478 | 0.768 | 0.434 | 0.633 | 0.63 (inactive) | 0.185 | 0.0881 | 1.39 | 4.88 (inactive) | 4.35 (inactive) | 8.57 (active) | 1.07 | 1.06 (inactive) | 0.122 | 1.05 | 0.362 | -0.0975
4 | NC(=O)NCC#Cc1ccc2c(c1)[C@]1(C(=O)N2)[C@H](C(=O)O)[C@H]2C(=O)O[C@H](c3ccccc3)[C@H](c3ccccc3)N2[C@@H]1c1ccccc1OCCO | 0.991 | 0.396 | -0.0749 | 0.776 | 0.231 | 1.99 | 1.01 | -0.765 (inactive) | 0.734 | 0.291 | 1.43 | -1.39 (inactive) | -1.19 (inactive) | -0.675 (inactive) | 1.43 | 3.22 (inactive) | 0.857 | 1.01 | 1.11 | 0.0223
5 | CCCCN1CC=CC23O[C@@H]4C=CCOC(=O)[C@@H]4[C@H]2C(=O)N(C(C)CO)[C@@H]3C1=O (stereo not given in full) | 0.762 | -0.665 | -0.187 | -0.174 | -1.03 | 1.7 | 0.745 | 1.66 (inactive) | -0.0725 | -0.189 | -1.57 | -0.543 (inactive) | -1.22 (inactive) | -0.557 (inactive) | -0.449 | -0.479 (inactive) | -0.205 | -0.929 | -1.25 | -0.216
6 | C[C@]1(C(=O)O)c2ccccc2C(=O)N(Cc2ccccc2)[C@H]1c1ccc(CO)cc1 | 1.63 | -0.646 | -0.116 | -1.03 | -1.24 | 0.869 | 0.521 | -0.319 (inactive) | -0.42 | -0.164 | -1.68 | 1.09 (inactive) | 0.468 (inactive) | 1.37 (inactive) | -0.884 | 0.651 (inactive) | 0.119 | -1.51 | -1.9 | -0.288
7 | CC(C)(C)OC(=O)CC[C@]1(C(=O)O)N=C(c2ccc(OCCCO)cc2)O[C@H]1c1ccccc1CN=[N+]=[N-] | -0.169 | -0.246 | 0.0911 | 0.113 | 0.261 | 1 | 1.45 | 2.04 (inactive) | 0.794 | -0.409 | -0.619 | 0.832 (inactive) | 0.291 (inactive) | -0.683 (inactive) | 2 | 0.275 (inactive) | -0.0991 | -0.465 | 0.168 | -0.103
8 | CCOC(=O)C[C@H]1[C@H](OC(=O)c2ccc(C(=O)c3ccccc3)cc2)[C@@H](NC(=O)c2ccc3ccccc3c2)c2cc(OCCCO)ccc2N1C(=O)c1ccccc1 | -0.476 | 0.443 | -0.0943 | 0.757 | 1.48 | 1.01 | 1.07 | 0.0732 (inactive) | 0.355 | -0.0672 | 1.56 | -0.79 (inactive) | -0.681 (inactive) | -0.278 (inactive) | 2.54 | -0.551 (inactive) | 0.0773 | 0.354 | 1.09 | 0.116
9 | COc1ccc([Si](C)(C)[C@H]2[C@H](CCO)O[C@@]3(C(=O)N(Cc4cccc(N5CCCCC5=O)c4)c4ccccc43)[C@@H]2C)cc1 | -0.337 | 0.154 | -0.081 | 0.375 | 0.87 | 0.652 | 1.2 | -2.32 (inactive) | 0.327 | 0.176 | 1.54 | 2.01 (inactive) | -1.99 (inactive) | 2.68 (inactive) | 1.56 | 0.525 (inactive) | -0.0732 | 0.296 | 0.896 | 0.214
